Assay in all cases: yeast three-hybrid, YBZ-1, SC-Leu-His + 0.5 mM 3-AT, 4 days
Common to all, as to settings: tags: N-Gal4 AD-HA kept; label: inside an RPR1-promoter hybrid RNA with tandem MS2 sites; ssRNA

One test addresses PUM1 PUF domain R3-WCA (Homo sapiens, UniProt Q14671 828-1176, C935W;R936C;Q939A). An outline of the steps: (§1)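 The interaction score is the logarithmic change in variant frequency from input to selection. It uses log2, with a pseudocount of 1 for absent variants, and frequencies came from PCR-amplified, Illumina-sequenced repeat regions. The libraries were Pumilio-1 PUF domains randomized at the three base-contacting residues per repeat, co-expressed with matching RNA elements in strain YBZ-1 (LexA–MS2 coat fusion, HIS3 reporter). Plating lasted four days on SC-Leu (input) or SC-Leu-His + 0.5 mM 3-AT (selection).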

For a further test, the target named is PUM1 PUF domain R1-RST (Homo sapiens, UniProt Q14671 828-1176, S863R;R864S;Q867T). An outline of the steps:
as §1

In a further test the target is PUM1 PUF domain R3-GPW (Homo sapiens, UniProt Q14671 828-1176, C935G;R936P;Q939W). An outline of the steps:
as §1

Another test addresses T1, PUM1 PUF domain R6-RYT (Homo sapiens, UniProt Q14671 828-1176, N1043R;Q1047T).
T1 sequence: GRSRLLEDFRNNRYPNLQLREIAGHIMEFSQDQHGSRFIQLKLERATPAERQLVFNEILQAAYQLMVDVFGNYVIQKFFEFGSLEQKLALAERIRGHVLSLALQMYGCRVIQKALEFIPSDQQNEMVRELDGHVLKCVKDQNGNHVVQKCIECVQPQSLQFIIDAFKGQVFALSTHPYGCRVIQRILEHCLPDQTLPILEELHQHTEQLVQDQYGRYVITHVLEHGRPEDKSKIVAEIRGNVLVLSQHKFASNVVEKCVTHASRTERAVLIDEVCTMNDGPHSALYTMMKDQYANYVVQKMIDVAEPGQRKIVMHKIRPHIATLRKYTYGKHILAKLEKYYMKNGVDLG
Put shortly: as §1

The next test has as its target PUM1 PUF domain R4-RRY (Homo sapiens, UniProt Q14671 828-1176, N971R;H972R;Q975Y). Put shortly:
as §1

The next test concerns the target PUM1 PUF domain R3-EFV (Homo sapiens, UniProt Q14671 828-1176, C935E;R936F;Q939V). An outline of the steps: as §1
A further test concerns the target PUM1 PUF domain R5-LYV (Homo sapiens, UniProt Q14671 828-1176, C1007L;R1008Y;Q1011V). Put shortly:
as §1

The target of another test is PUM1 PUF domain R8-KHL (Homo sapiens, UniProt Q14671 828-1176, N1122K;Y1123H;Q1126L). An outline of the steps: as §1
The next test deals with PUM1 PUF domain R3-MWY (Homo sapiens, UniProt Q14671 828-1176, C935M;R936W;Q939Y). An outline of the steps: as §1
A further test concerns the target PUM1 PUF domain R5-QTI (Homo sapiens, UniProt Q14671 828-1176, C1007Q;R1008T;Q1011I). An outline of the steps:
as §1

The record followed here is publication PMC8384837, “Expanding the binding specificity for RNA recognition by a PUF domain”.

In the case of “GGCUAGAACUAGUGGAUCCCCCGGCGCCCGGCGGCUCGAGCCCGGGUAAGUGUAAGUAGUCUGCAUGCCGCCGGGCGCCAUGCCUGCAGGUCGACUCUAGAAAACAUG”, the binding signal with PUM1 PUF domain R3-WCA is 3.27 log2 enrichment (interaction score).
As for “GGCUAGAACUAGUGGAUCCCCCGGCGCCCGGCGGCUCGAGCCCGGGUAAGUGUAAAUGGUCUGCAUGCCGCCGGGCGCCAUGCCUGCAGGUCGACUCUAGAAAACAUG”, the binding signal with PUM1 PUF domain R1-RST is 2.92 log2 enrichment (interaction score).
On the same count and under the same terms, with “GGCUAGAACUAGUGGAUCCCCCGGCGCCCGGCGGCUCGAGCCCGGGUAAGUGUAAAUCGUCUGCAUGCCGCCGGGCGCCAUGCCUGCAGGUCGACUCUAGAAAACAUG” the figure was 5.18 log2 enrichment (interaction score); with “GGCUAGAACUAGUGGAUCCCCCGGCGCCCGGCGGCUCGAGCCCGGGUAAGUGUAAAUUGUCUGCAUGCCGCCGGGCGCCAUGCCUGCAGGUCGACUCUAGAAAACAUG”, 3.88 log2 enrichment (interaction score).
“GGCUAGAACUAGUGGAUCCCCCGGCGCCCGGCGGCUCGAGCCCGGGUAAGUGUAAAUAGUCUGCAUGCCGCCGGGCGCCAUGCCUGCAGGUCGACUCUAGAAAACAUG”: the binding signal in the test with PUM1 PUF domain R3-GPW was 4.04 log2 enrichment (interaction score); with PUM1 PUF domain R6-RYT, 2.71 log2 enrichment (interaction score); in the test with PUM1 PUF domain R4-RRY it was 2.87 log2 enrichment (interaction score); with PUM1 PUF domain R3-EFV, 3.71 log2 enrichment (interaction score); with PUM1 PUF domain R5-LYV, 3.28 log2 enrichment (interaction score); in the test with PUM1 PUF domain R8-KHL, 4.75 log2 enrichment (interaction score).
Consider “GGCUAGAACUAGUGGAUCCCCCGGCGCCCGGCGGCUCGAGCCCGGGUAAGUGUAAUUAGUCUGCAUGCCGCCGGGCGCCAUGCCUGCAGGUCGACUCUAGAAAACAUG”, for which the binding signal with PUM1 PUF domain R3-MWY was 3.31 log2 enrichment (interaction score).
Regarding “GGCUAGAACUAGUGGAUCCCCCGGCGCCCGGCGGCUCGAGCCCGGGUAAGUGUGAAUAGUCUGCAUGCCGCCGGGCGCCAUGCCUGCAGGUCGACUCUAGAAAACAUG”, the binding signal in the test with PUM1 PUF domain R5-QTI was 3.11 log2 enrichment (interaction score).
On to “GGCUAGAACUAGUGGAUCCCCCGGCGCCCGGCGGCUCGAGCCCGGGUAAGCGUAAAUAGUCUGCAUGCCGCCGGGCGCCAUGCCUGCAGGUCGACUCUAGAAAACAUG”, for which the binding signal with PUM1 PUF domain R8-KHL is 5.8 log2 enrichment (interaction score).
